# Data published in PubChem BioAssay (Tox21).
# Records with an inconclusive call do not appear. Where a call stands in place of a potency, no number is given. A number with no mark means an inactive call. Activity calls are given as the source filed them. Calls follow the shape of the dose curve; as a rule, active = well fitted curve in the direction sought with a large enough effect in the repeat runs; inconclusive = weak or mixed curves; inactive = no such curve, though single readings can be large; an effect the other way counts as inactive or inconclusive.
# Legend:
# [1] = qHTS assay to identify small molecule antagonists of the retinoid acid receptor (RAR) signaling pathway - cell viability counter screen (AID 1159551); also: nearly all actives have a fitted effect of over 35% in size
# How it was run: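 Measured by luminescent ATP detection, viability reflects C3RL4 cells treated 6 h at 37 C with test chemicals in the presence of 1 uM (final) retinol.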
# [2] = qHTS assay to identify small molecule antagonists of the retinoic acid receptor (RAR) signaling pathway (AID 1159552; also: nearly all actives have a fitted effect of over 50% in size; also: potency is read from the fitted curve at half-maximal effect)
# How it was run: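 Luminescent RARE reporter read-out in C3RL4 cells: 6 hr co-treatment at 37 C of test compounds with retinol at 1 uM final. Cells plated overnight beforehand; luciferase reagent incubated 30 min at room temperature before reading.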
# [3] = qHTS assay to identify small molecule agonists of the retinoic acid receptor (RAR) signaling pathway (AID 1159553)
# How it was run: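 6 hr compound exposure (DMSO vehicle) of overnight-plated C3RL4 RARE-luc cells at 37 C; luminescence quantified after 30 min RT with luciferase reagent.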
# [4] = qHTS assay to identify small molecule agonists of the RXR signaling pathway - cell viability counter screen (AID 1159529); also: nearly all actives have a fitted effect of over 50% in size; also: potency is read from the fitted curve at half-maximal effect; as to activity change, negative = cytotoxicity: series mostly up to about 77 µM
# How it was run: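 CellTiter-Glo luminescence gave viability in the wells also read for beta-lactamase. Cells (RXR-alpha-UAS-bla HEK 293T, 2% charcoal-stripped FBS medium) had 5 hr plating, then 16 hr compound exposure at 37 C; tetraoctyl ammonium bromide served as positive control.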
# [5] = qHTS assay to identify small molecule antagonists of the estrogen related receptor (ERR) signaling pathway from Tox21 library - cell viability counter screen (AID 1224834); also: nearly all actives have a fitted effect of over 30% in size; also: potency is read from the fitted curve at half-maximal effect
# How it was run: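 Seeded ERR cells were rested 6 h at 37 C/5% CO2 before compounds, positive and negative controls or DMSO were added. Incubation continued for 17.5 h, and viability was then quantified by CellTiter-Fluor fluorescence.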
# [6] = qHTS assay to identify small molecule antagonists of the estrogen related receptor (ERR) signaling pathway (AID 1224819; also: potency is read from the fitted curve at half-maximal effect; nearly all actives have a fitted effect of over 50% in size)
# How it was run: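 Compounds dissolved in DMSO were pin-transferred onto ERR cells that had been plated 6 h earlier, and cells were then incubated 18 h at 37 C; signal was luciferase luminescence via One-Glo.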
# [7] = qHTS assay to identify small molecule agonists of the estrogen related receptor (ERR) signaling pathway (AID 1224820)
# How it was run: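 An ERR cell line provided by NTP was seeded at 2,000 cells per well and allowed to settle for 6 h before compounds in DMSO were added. After 18 h at 37 C, luciferase activity was measured by One-Glo luminescence.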
# [8] = qHTS assay to identify small molecule agonists of the estrogen related receptor signaling pathway with the pleiotropic PPARgamma coactivator (PGC) (AID 1224823)
# How it was run: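 Compounds dissolved in DMSO are added by pin tool to PGC/ERR cells that have settled for 6 h, and incubation continues 18 h at 37 C. Reporter output is measured as One-Glo luminescence.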
structure (smiles),measurement,setting,value
Cc1cnc(C)c(C)n1,Potency,[1],inactive
same,Potency,[2],inactive
same,Potency,[3],inactive
C=CC(C)(C)CC(=O)OC,Potency,[4],inactive
same,Potency,[2],15.4 µM (active)
same,Potency,[3],inactive
same,Potency,[5],1.22 µM (active)
OC(CCCN1CCCCC1)(c1ccccc1)c1ccccc1,Potency,[4],inactive
same,Potency,[1],inactive
same,Potency,[5],inactive
CCOC(=O)N1CCC(n2c(=O)[nH]c3cc(Cl)ccc32)CC1,Potency,[1],inactive
same,Potency,[2],inactive
same,Potency,[3],inactive
CC(=O)OCC(=O)[C@@]12OC(C)(C)O[C@@H]1C[C@H]1[C@@H]3C[C@H](F)C4=CC(=O)C=C[C@]4(C)[C@@]3(F)[C@@H](O)C[C@@]12C,Potency,[4],inactive
same,Potency,[1],inactive
same,Potency,[5],inactive
O=C(N/N=C/c1ccc([N+](=O)[O-])o1)c1ccc(O)cc1,Potency,[4],inactive
same,Potency,[3],inactive
CCn1cc(C(=O)O)c(=O)c2cc(F)c(N3CCNCC3)nc21,Potency,[4],inactive
same,Potency,[1],inactive
same,Potency,[5],inactive
CCn1nc(C)c2c1C(=O)NCC(c1ccc(O)cc1)=N2,Potency,[4],inactive
same,Potency,[1],inactive
same,Potency,[5],inactive
CN(C(=O)C(Cl)Cl)c1ccc(OC(=O)c2ccco2)cc1,Potency,[4],inactive
same,Potency,[1],inactive
same,Potency,[5],inactive
c1cc[c]([Bi]([c]2ccccc2)[c]2ccccc2)cc1,Potency,[1],inactive
O=C(CCCCCCC(=O)Nc1ccccc1)NO,Potency,[1],inactive
C=CC(=O)NCOCC(C)C,Potency,[4],inactive
same,Potency,[1],inactive
same,Potency,[5],inactive
Cc1cc(S(=O)(=O)O)ccc1N=Nc1c(O)ccc2ccccc12,Potency,[4],inactive
same,Potency,[2],inactive
same,Potency,[3],inactive
same,Potency,[5],30.6 µM (active)
Cc1oc(C)c(C(=O)Nc2ccccc2)c1C,Potency,[4],inactive
same,Potency,[2],inactive
same,Potency,[3],inactive
same,Potency,[5],inactive
COC(=O)CC(=O)C(C)(C)C,Potency,[1],inactive
CN1Cc2cc(C(=O)N3CCC(C4CCNCC4)CC3)ccc2N[C@@H](CC(=O)O)C1=O,Potency,[4],inactive
same,Potency,[1],inactive
same,Potency,[5],inactive
CC[C@@H]([C@H](C)O)n1ncn(-c2ccc(N3CCN(c4ccc(OC[C@@H]5CO[C@@](Cn6cncn6)(c6ccc(F)cc6F)C5)cc4)CC3)cc2)c1=O,Potency,[4],4.77 µM (active)
same,Potency,[3],inactive
same,Potency,[5],9.44 µM (active)
CC(C)(O)c1ccccc1CC[C@@H](SCC1(CC(=O)O)CC1)c1cccc(/C=C/c2ccc3ccc(Cl)cc3n2)c1,Potency,[4],inactive
same,Potency,[1],inactive
same,Potency,[5],inactive
C[C@@H]1C[C@H]2[C@@H]3CCC4=CC(=O)C=C[C@]4(C)[C@@]3(F)[C@@H](O)C[C@]2(C)[C@@]1(O)C(=O)CO,Potency,[4],inactive
same,Potency,[1],inactive
same,Potency,[5],inactive
CC(Cl)C(Cl)Cl (centres undefined),Potency,[4],inactive
same,Potency,[1],inactive
same,Potency,[5],inactive
COCCOC,Potency,[4],inactive
same,Potency,[2],6.54 µM (active)
same,Potency,[3],inactive
same,Potency,[5],1.04 µM (active)
Nc1nccs1,Potency,[4],inactive
same,Potency,[1],inactive
same,Potency,[5],inactive
CC(COc1ccc(C(C)(C)C)cc1)OS(=O)OCCCl (centres undefined),Potency,[4],inactive
same,Potency,[2],3.88 µM (active)
same,Potency,[3],inactive
same,Potency,[5],0.488 µM (active)
C/C=C/C=C/CCCCCCCO,Potency,[4],inactive
same,Potency,[3],inactive
CO/N=C1\CN(c2nc3c(cc2F)c(=O)c(C(=O)O)cn3C2CC2)CC1CN (centres undefined),Potency,[4],inactive
same,Potency,[1],inactive
same,Potency,[5],inactive
CN1CCN(c2c(F)cc3c(=O)c(C(=O)O)cn4c3c2OCN4C)CC1,"activity change, negative = cytotoxicity",[4],2.53% [at 15.8 µM]
same,"activity change, negative = cytotoxicity",[1],-0.366% [at 19 µM]
same,"viability change, negative = cytotoxic",[5],6.99% [at 19 µM]
C=CC(C)(O)CCCC(C)CCCC(C)CCCC(C)C (centres undefined),Potency,[4],inactive
same,Potency,[2],inactive
same,Potency,[3],inactive
same,Potency,[5],inactive
C=CCOC(=O)/C=C\C(=O)OCC=C,Potency,[4],inactive
same,Potency,[1],inactive
same,Potency,[5],inactive
NC(=O)Nc1ccc(Cl)cc1,Potency,[4],inactive
same,Potency,[1],inactive
same,Potency,[5],inactive
CC1=C(C=O)C(C)(C)CCC1,Potency,[4],inactive
same,Potency,[1],inactive
same,Potency,[5],inactive
NC(=O)N(O)[C@@H]1COc2cc(OCc3ccccc3)ccc21,Potency,[1],inactive
NC(=O)Cn1c(=O)cc(CCN2CCN(c3nccc4sccc34)CC2)c2ccc(F)cc21,Potency,[1],inactive
CCOC(=O)CC(=O)C(=O)OCC,Potency,[1],inactive
same,Potency,[2],inactive
same,Potency,[3],inactive
CCOC(=O)OCC,Potency,[4],inactive
same,Potency,[1],inactive
same,Potency,[5],inactive
CC(=O)Nc1ccccc1C,Potency,[4],inactive
same,Potency,[1],inactive
same,Potency,[5],inactive
Cn1c(=O)c2c(ncn2CC(=O)O)n(C)c1=O,Potency,[4],inactive
same,Potency,[1],inactive
same,Potency,[5],inactive
CC(CCO)CCc1ccccc1 (centres undefined),Potency,[4],inactive
same,Potency,[1],inactive
same,Potency,[5],inactive
Cc1ccc(S)cc1,Potency,[4],inactive
same,Potency,[1],inactive
same,Potency,[5],inactive
C/C=C(\C)C(=O)OCCC(C)CCC=C(C)C (centres undefined),Potency,[4],inactive
same,Potency,[1],inactive
same,Potency,[5],inactive
C=CC(C)=CCC=C(C)C,Potency,[4],inactive
same,Potency,[1],inactive
same,Potency,[5],inactive
CCCCC/C(=C\c1ccccc1)CO,Potency,[1],inactive
same,Potency,[2],inactive
same,Potency,[3],inactive
same,Potency,[5],inactive
CCNC(=O)N1CCN(CCCC(c2ccc(F)cc2)c2ccc(F)cc2)CC1,Potency,[1],inactive
same,Potency,[3],inactive
same,Potency,[6],8.1 µM (active)
same,outcome,[7],inactive
same,Potency,[8],inactive
same,Potency,[5],18.8 µM (active)
